# Source: publication PMC8384837, “Expanding the binding specificity for RNA recognition by a PUF domain”
# Positions count from the first letter of the chain named.
# What was measured:
# Assay in all cases: yeast three-hybrid, YBZ-1, SC-Leu-His + 0.5 mM 3-AT, 4 days
# Details in all cases: tags: N-Gal4 AD-HA kept; label: inside an RPR1-promoter hybrid RNA with tandem MS2 sites; ssRNA
# [1] = molecular target: PUM1 PUF domain R1-QCR (Homo sapiens, UniProt Q14671 828-1176, S863Q;R864C;Q867R)
# Procedure, shortened: (§1)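 A centromeric plasmid in strain YBZ-1 co-expressed Pumilio-1 PUF domain libraries, randomized at the three base-contacting residues of each repeat, with matching RNA elements; the strain carries a LexA–MS2 coat fusion and a HIS3 reporter. After four days on SC-Leu (input) or SC-Leu-His + 0.5 mM 3-AT (selection), the repeat regions were PCR-amplified and Illumina-sequenced. The interaction score is the log change in variant frequency from input to selection, using log2 and a pseudocount of 1 where absent.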
# [2] = molecular target: PUM1 PUF domain R1-SYK (Homo sapiens, UniProt Q14671 828-1176, R864Y;Q867K)
# Procedure, shortened: as §1
# [3] = molecular target: T1, PUM1 PUF domain R6-HWW (Homo sapiens, UniProt Q14671 828-1176, N1043H;Y1044W;Q1047W)
# T1 sequence: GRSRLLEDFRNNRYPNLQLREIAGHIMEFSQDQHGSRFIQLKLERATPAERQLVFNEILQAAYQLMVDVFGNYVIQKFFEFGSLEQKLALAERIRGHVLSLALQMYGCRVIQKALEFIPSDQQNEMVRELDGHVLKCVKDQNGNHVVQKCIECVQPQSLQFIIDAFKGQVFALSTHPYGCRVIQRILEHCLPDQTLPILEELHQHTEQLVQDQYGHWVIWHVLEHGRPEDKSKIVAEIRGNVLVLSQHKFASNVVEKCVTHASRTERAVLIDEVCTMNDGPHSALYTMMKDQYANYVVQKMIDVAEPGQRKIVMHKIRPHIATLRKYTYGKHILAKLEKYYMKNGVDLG
# Procedure, shortened: as §1
# [4] = molecular target: T2, PUM1 PUF domain R6-NWL (Homo sapiens, UniProt Q14671 828-1176, Y1044W;Q1047L)
# T2 sequence: T1 sequence with H216N, W220L
# Procedure, shortened: as §1
# [5] = molecular target: PUM1 PUF domain R5-IYM (Homo sapiens, UniProt Q14671 828-1176, C1007I;R1008Y;Q1011M)
# Procedure, shortened: as §1
# [6] = molecular target: T3, PUM1 PUF domain R6-SHR (Homo sapiens, UniProt Q14671 828-1176, N1043S;Y1044H;Q1047R)
# T3 sequence: T1 sequence with H216S, W217H, W220R
# Procedure, shortened: as §1
# [7] = molecular target: PUM1 PUF domain R3-VRG (Homo sapiens, UniProt Q14671 828-1176, C935V;Q939G)
# Procedure, shortened: as §1
# [8] = molecular target: PUM1 PUF domain R3-DFV (Homo sapiens, UniProt Q14671 828-1176, C935D;R936F;Q939V)
# Procedure, shortened: as §1
# [9] = molecular target: PUM1 PUF domain R3-SCY (Homo sapiens, UniProt Q14671 828-1176, C935S;R936C;Q939Y)
# Procedure, shortened: as §1
# [10] = molecular target: T4, PUM1 PUF domain R6-DYQ (Homo sapiens, UniProt Q14671 828-1176, N1043D)
# T4 sequence: T1 sequence with H216D, W217Y, W220Q
# Procedure, shortened: as §1
# [11] = molecular target: T5, PUM1 PUF domain R6-VYR (Homo sapiens, UniProt Q14671 828-1176, N1043V;Q1047R)
# T5 sequence: T1 sequence with H216V, W217Y, W220R
# Procedure, shortened: as §1
# [12] = molecular target: PUM1 PUF domain R2-VWW (Homo sapiens, UniProt Q14671 828-1176, N899V;Y900W;Q903W)
# Procedure, shortened: as §1
# [13] = molecular target: PUM1 PUF domain R2-FWW (Homo sapiens, UniProt Q14671 828-1176, N899F;Y900W;Q903W)
# Procedure, shortened: as §1
# [14] = molecular target: PUM1 PUF domain R5-RQN (Homo sapiens, UniProt Q14671 828-1176, C1007R;R1008Q;Q1011N)
# Procedure, shortened: as §1
# [15] = molecular target: PUM1 PUF domain R5-RGC (Homo sapiens, UniProt Q14671 828-1176, C1007R;R1008G;Q1011C)
# Procedure, shortened: as §1
# [16] = molecular target: PUM1 PUF domain R5-RSP (Homo sapiens, UniProt Q14671 828-1176, C1007R;R1008S;Q1011P)
# Procedure, shortened: as §1
# [17] = molecular target: PUM1 PUF domain R7-RRN (Homo sapiens, UniProt Q14671 828-1176, S1079R;N1080R;E1083N)
# Procedure, shortened: as §1
# [18] = molecular target: PUM1 PUF domain R7-GNR (Homo sapiens, UniProt Q14671 828-1176, S1079G;E1083R)
# Procedure, shortened: as §1
sequence,measurement,setting,value
GGCUAGAACUAGUGGAUCCCCCGGCGCCCGGCGGCUCGAGCCCGGGUAAGUGUAAAUUGUCUGCAUGCCGCCGGGCGCCAUGCCUGCAGGUCGACUCUAGAAAACAUG,binding signal,[1],1.4 log2 enrichment (interaction score)
GGCUAGAACUAGUGGAUCCCCCGGCGCCCGGCGGCUCGAGCCCGGGUAAGUGUAAAUCGUCUGCAUGCCGCCGGGCGCCAUGCCUGCAGGUCGACUCUAGAAAACAUG,binding signal,[1],2.48 log2 enrichment (interaction score)
same,binding signal,[2],2.72 log2 enrichment (interaction score)
GGCUAGAACUAGUGGAUCCCCCGGCGCCCGGCGGCUCGAGCCCGGGUAAGUGUAAAUAGUCUGCAUGCCGCCGGGCGCCAUGCCUGCAGGUCGACUCUAGAAAACAUG,binding signal,[3],4.93 log2 enrichment (interaction score)
same,binding signal,[4],5.32 log2 enrichment (interaction score)
same,binding signal,[5],3.85 log2 enrichment (interaction score)
same,binding signal,[6],4.81 log2 enrichment (interaction score)
same,binding signal,[7],3.39 log2 enrichment (interaction score)
same,binding signal,[8],5.54 log2 enrichment (interaction score)
same,binding signal,[9],3.56 log2 enrichment (interaction score)
same,binding signal,[10],6.54 log2 enrichment (interaction score)
same,binding signal,[11],2.97 log2 enrichment (interaction score)
GGCUAGAACUAGUGGAUCCCCCGGCGCCCGGCGGCUCGAGCCCGGGUAAGUGUAAAAAGUCUGCAUGCCGCCGGGCGCCAUGCCUGCAGGUCGACUCUAGAAAACAUG,binding signal,[12],2.5 log2 enrichment (interaction score)
same,binding signal,[13],4.3 log2 enrichment (interaction score)
GGCUAGAACUAGUGGAUCCCCCGGCGCCCGGCGGCUCGAGCCCGGGUAAGUGAAAAUAGUCUGCAUGCCGCCGGGCGCCAUGCCUGCAGGUCGACUCUAGAAAACAUG,binding signal,[4],2.34 log2 enrichment (interaction score)
same,binding signal,[11],6.09 log2 enrichment (interaction score)
GGCUAGAACUAGUGGAUCCCCCGGCGCCCGGCGGCUCGAGCCCGGGUAAGUGUCAAUAGUCUGCAUGCCGCCGGGCGCCAUGCCUGCAGGUCGACUCUAGAAAACAUG,binding signal,[14],4.58 log2 enrichment (interaction score)
same,binding signal,[15],1.32 log2 enrichment (interaction score)
same,binding signal,[16],2.36 log2 enrichment (interaction score)
GGCUAGAACUAGUGGAUCCCCCGGCGCCCGGCGGCUCGAGCCCGGGUAAGUGUGAAUAGUCUGCAUGCCGCCGGGCGCCAUGCCUGCAGGUCGACUCUAGAAAACAUG,binding signal,[14],1.54 log2 enrichment (interaction score)
GGCUAGAACUAGUGGAUCCCCCGGCGCCCGGCGGCUCGAGCCCGGGUAAGUCUAAAUAGUCUGCAUGCCGCCGGGCGCCAUGCCUGCAGGUCGACUCUAGAAAACAUG,binding signal,[17],3.94 log2 enrichment (interaction score)
GGCUAGAACUAGUGGAUCCCCCGGCGCCCGGCGGCUCGAGCCCGGGUAAGUUUAAAUAGUCUGCAUGCCGCCGGGCGCCAUGCCUGCAGGUCGACUCUAGAAAACAUG,binding signal,[17],4.89 log2 enrichment (interaction score)
same,binding signal,[18],2.05 log2 enrichment (interaction score)
GGCUAGAACUAGUGGAUCCCCCGGCGCCCGGCGGCUCGAGCCCGGGUAAGUGCAAAUAGUCUGCAUGCCGCCGGGCGCCAUGCCUGCAGGUCGACUCUAGAAAACAUG,binding signal,[6],5.39 log2 enrichment (interaction score)
GGCUAGAACUAGUGGAUCCCCCGGCGCCCGGCGGCUCGAGCCCGGGUAAGUGUAAGUAGUCUGCAUGCCGCCGGGCGCCAUGCCUGCAGGUCGACUCUAGAAAACAUG,binding signal,[7],0.46 log2 enrichment (interaction score)
GGCUAGAACUAGUGGAUCCCCCGGCGCCCGGCGGCUCGAGCCCGGGUAAGUGUUAAUAGUCUGCAUGCCGCCGGGCGCCAUGCCUGCAGGUCGACUCUAGAAAACAUG,binding signal,[15],3.22 log2 enrichment (interaction score)
same,binding signal,[16],1.1 log2 enrichment (interaction score)
